Here are results for 47 molecules from PubChem BioAssay AID2685 (National Center for Advancing Translational Sciences (NCATS), 2010).

About 2,100 (0.66%) of roughly 320,000 compounds were called active. Another 53% or so got no clear call; they are omitted. Calls come from the whole dose curve; as a rule, active = well fitted inhibition curve with a large enough effect in the signal ratio, with a control signal flat (not every such curve was filed as active); inconclusive = small, poorly fitted or top-dose-only effect, or effect the other way, or a change in a side signal; inactive = flat fitted curve, though single readings scatter; the % refers to the signal ratio. Many of the other results were omitted from the sample, so actives are more common in it than they were.
Potency is the fitted concentration of half-maximal effect.

This assay in a line: qHTS Assay for Lipid Storage Modulators in Drosophila S3 Cells.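 For cell number change: cells counted by Cell Tracker Red CMTPX staining in the red channel.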 For lipid storage change, negative = inhibition: % is set by controls: 0 for no effect and ±100 for the full control effect. As to conditions: BODIPY lipid droplet fluorescence, 18-24 h, cells fed with added oleic acid; cell number change: measured here: cell count max response; series mostly up to 46.1 µM; lipid storage change, negative = inhibition: at the top concentration. The method in brief:
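Laser-scanning cytometry quantifies lipid droplet accumulation (500–530 nm total intensity; droplet/cell object ratio) in oleic acid-fed (400 uM added) Drosophila S3 cells treated with a concentration series. 20 uM Triacsin C defined 100% inhibition.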
(In qHTS, concentration-response curves come from the screen itself.)
For `CCc1cc(C(=O)Nc2ncccc2O)sc1C`, the “lipid storage change, negative = inhibition” value was -8.93% (inactive) and the cell number change was -6.68%.

Turning to `CC1CN(C(=O)c2cccc(C(=O)N3CC(C)OC(C)C3)c2)CC(C)O1` (stereo not given), the Potency is 18.4 µM (active) and the cell number change was 7.82%.

For `COc1ccccc1Nc1nn2c(=O)c3ccc(C(=O)NCc4cccnc4)cc3nc2s1`, the “lipid storage change, negative = inhibition” value was 14.8% (inactive) and the cell number change is -12.9%.

`CCCCC[C@H](O)/C=C/[C@H]1C=CC(=O)[C@@H]1C/C=C\CCCC(=O)O`: the “lipid storage change, negative = inhibition” value is -2.66% (inactive) and the cell number change is 10.2%.

Take `Cc1ccc(C(C)C)c(OCC(=O)NNC(=O)CC2OC(=O)c3ccccc32)c1` (stereo not given): the outcome was “inactive [at 0.0737 µM]”.

`Oc1ccc(Br)cc1/C=N/N1CCN(Cc2cccc3ccccc23)CC1`: the “lipid storage change, negative = inhibition” value is 1.32% (inactive) and the cell number change stood at 17%.

Regarding `C=CCN(c1ccc(C(=O)OC)cc1)S(=O)(=O)c1ccccc1`, the “lipid storage change, negative = inhibition” value was 8.9% (inactive).

For the molecule `Cc1sc2ncnc(NCc3ccccc3)c2c1C`, the “lipid storage change, negative = inhibition” value was -23.9% (inactive).

Consider `COc1ccccc1NC(=O)Nc1ccc(Br)cn1`, for which the result was inactive and the cell number change is -23.3%.

In the case of `O=C(NCCc1ccccc1)C1CCCN1C(=O)Nc1ccc(F)cc1` (stereo not given), the outcome was inactive and the cell number change was -10%.

Take `CC(SCc1ccccc1)C(=O)Nc1ccccc1-c1ccccc1` (stereo not given): the “lipid storage change, negative = inhibition” value is -6.56% (inactive) and the cell number change stood at 8.62%.

For `Cc1ccc(C)c(OCCC(=O)OCC(=O)Nc2cccc(S(=O)(=O)N3CCCC3)c2)c1`, the “lipid storage change, negative = inhibition” value is -3.7% (inactive) and the cell number change was 13%.

Take `CC1CCCC(NC(=O)COC(=O)c2cccs2)C1C` (stereo not given): the “lipid storage change, negative = inhibition” value was 2.84% (inactive) and the cell number change is 0.184%.

With `CC1CN(C(=O)c2cccc(S(=O)(=O)N3CCN(c4ccccc4)CC3)c2)CC(C)O1` (stereo not given), the “lipid storage change, negative = inhibition” value was 13.5% (inactive) and the cell number change is 2.24%.

Regarding `O=C(N/N=C/c1ccc([N+](=O)[O-])o1)C(=O)Nc1ccc(C(=O)O)cc1`, the “lipid storage change, negative = inhibition” value is 13.1% (inactive) and the cell number change is 8.32%.

In the case of `CC(C)Sc1nnc([C@@H]2CCCN2C(=O)OC(C)(C)C)o1`, the Potency was 32.6 µM (active) and the cell number change was -3.74%.

On to `OCCN(CCO)c1nc(-c2ccccc2)nc2c1oc1ccccc12`, for which the “lipid storage change, negative = inhibition” value was -0.413% (inactive) and the cell number change came out at -3.98%.

As for `Cc1cc(=O)oc2cc(Oc3ncccc3[N+](=O)[O-])ccc12`, the “lipid storage change, negative = inhibition” value is -0.796% (inactive) and the cell number change was found to be 13.9%.

Turning to `Cc1ccn2c(C(=O)NNC(=O)Nc3ccc(Cl)cc3)c(C)nc2c1`, the result was inactive and the cell number change is -7.08%.

On to `COC(=O)c1c(NC(=O)c2ccccc2OC)sc(C(=O)N2CCOCC2)c1C`, for which the molecule was classed as inactive and the cell number change turned out to be 4.76%.

For the molecule `COc1cccc(CNC(=O)c2ccc(NC(=O)CC3SC(N4CCCCC4)=NC3=O)cc2)c1` (stereo not given), the “lipid storage change, negative = inhibition” value is -26.4% (inactive) and the cell number change stood at 11.7%.

On to `C/C(CC(=O)Nc1ccc(Cl)cc1Cl)=N\NC(=O)c1ccncc1`, for which the “lipid storage change, negative = inhibition” value is 15.2% (inactive) and the cell number change was determined as 23%.

Consider `C=CCOc1cccc(C2C(C(=O)c3ccco3)=C(O)C(=O)N2Cc2cccnc2)c1` (stereo not given), for which the call was inactive and the cell number change was 4.96%.

Consider `COc1ccc(/C=C2\SC(=Nc3ccccc3)NC2=O)cc1`, for which the “lipid storage change, negative = inhibition” value was -17.6% (inactive) and the cell number change worked out at -6.61%.

In the case of `CCN(CC)S(=O)(=O)c1cccc2cccnc12`, the Potency is 7.31 µM (active) and the cell number change was -17.9%.

Turning to `Cc1ccc(NC(=S)N(CCN2CCOCC2)Cc2ccccc2F)cc1`, the “lipid storage change, negative = inhibition” value was 5.28% (inactive) and the cell number change stood at -12.7%.

Take `COc1ccc(N(C(=O)CNC(=O)c2ccco2)C(C(=O)NCC2CCCO2)c2ccccc2)cc1OC` (stereo not given): the call was inactive and the cell number change was 7.66%.

Turning to `O=C(NC1CCCCC1)c1cc(-c2ccc(F)cc2)on1`, the Potency is 23.1 µM (active) and the cell number change is 15.8%.

Regarding `CCOC(=O)C1CCCN(C(=O)c2cc3ncc(Br)cn3n2)C1` (stereo not given), the molecule was classed as inactive and the cell number change was 5.95%.

Turning to `COC(=O)c1c(NC(=O)CCl)sc(C(=O)N2CCOCC2)c1C`, the Potency was 0.651 µM (active) and the cell number change was -18.1%.

Turning to `CC(C)NCC(O)COCCOc1ccc(Br)cc1` (stereo not given), the “lipid storage change, negative = inhibition” value was 0.83% (inactive) and the cell number change was 23.8%.

For the molecule `COC(=O)c1[nH]c(C)c(/C(O)=C2\C(=O)C(=O)N(CCN(C)C)C2c2cccc(OC)c2OC)c1C` (stereo not given), the outcome was inactive and the cell number change is -3.7%.

On to `COc1ccc(NC(C)c2ccccc2)cc1` (stereo not given), for which the “lipid storage change, negative = inhibition” value was -0.458% (inactive) and the cell number change was -5.31%.

In the case of `CN(CC(=O)Nc1ccc(N2CCOCC2)cc1)CC(=O)Nc1ccc(N2CCOCC2)cc1`, the result was inactive and the cell number change is -8.37%.

On to `COC(=O)c1cc2c(N)c(C(=O)c3ccccc3)sc2nc1C(OC)OC`, for which the “lipid storage change, negative = inhibition” value is 6.49% (inactive) and the cell number change is -8.65%.

As to `CCc1ccccc1N(CC(=O)Nc1cccc(N(C)S(C)(=O)=O)c1)S(C)(=O)=O`, the outcome was inactive and the cell number change came to 5.08%.

In the case of `Cc1cc(=O)n2nc(N3CCCC(C(=O)NCc4ccccc4C)C3)sc2n1` (stereo not given), the “lipid storage change, negative = inhibition” value was -13.4% (inactive) and the cell number change was 0.288%.

In the case of `CN(C)S(=O)(=O)c1ccc2c(c1)/C(=C/c1cc3c([nH]1)CCCC3)C(=O)N2`, the Potency was 5.17 µM (active) and the cell number change is 2.43%.

Regarding `COc1ccccc1NC(=O)c1ccc(-n2ccnc2)c([N+](=O)[O-])c1`, the “lipid storage change, negative = inhibition” value was 9.53% (inactive) and the cell number change is 13%.

On to `CCn1cc([N+](=O)[O-])c(C(=O)Nc2nc(-c3ccc(C)cc3)c(C)s2)n1`, for which the Potency was 4.61 µM (active) and the cell number change was 18.4%.

Turning to `Cn1nc(C(=O)Nc2nc(-c3ccccn3)cs2)c2ccccc2c1=O`, the molecule was called inactive and the cell number change is -20.7%.

Turning to `COc1cc(NC(=S)N(C)CCC#N)c(OC)cc1Cl`, the call was inactive and the cell number change was -2.16%.

`O=C(Cn1nc2ccccc2n1)N/N=C/c1ccc(F)cc1`: the “lipid storage change, negative = inhibition” value is 14.4% (inactive) and the cell number change was -8.94%.

For the molecule `COc1ccc(OCC(NS(=O)(=O)c2ccc(-n3cnnn3)cc2)C(C)C)cc1` (stereo not given), the Potency was 0.13 µM (active).

As for `CN(Cc1ccccc1)C(=O)COC(=O)c1ccccc1Nc1ccccc1`, the result was inactive and the cell number change was -9.93%.

Take `Cc1cc(Nc2ccc(Cl)cc2)nc(-c2ccccc2O)n1`: the “lipid storage change, negative = inhibition” value was -7.33% (inactive) and the cell number change was found to be 25.5%.

In the case of `Cc1ccc(-c2nnc(SCC(=O)NC3CC3)o2)cc1`, the Potency was 29.1 µM (active) and the cell number change is 10.3%.
